Assay outcomes as filed in PubChem BioAssay.
D2 ag-1: activates the human D2 dopamine receptor; P14416; activation, % at 2 µM; AID 485358; HEK293 T-REx D2 cells, calcium flux agonist mode; 0.53% of 340,000 active;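 active = activation over 3 SD above normal in the single-dose calcium agonist read, cut at about 30% in these data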; note: 0% is about no effect
Target sequence (P14416 whole entry, looked up): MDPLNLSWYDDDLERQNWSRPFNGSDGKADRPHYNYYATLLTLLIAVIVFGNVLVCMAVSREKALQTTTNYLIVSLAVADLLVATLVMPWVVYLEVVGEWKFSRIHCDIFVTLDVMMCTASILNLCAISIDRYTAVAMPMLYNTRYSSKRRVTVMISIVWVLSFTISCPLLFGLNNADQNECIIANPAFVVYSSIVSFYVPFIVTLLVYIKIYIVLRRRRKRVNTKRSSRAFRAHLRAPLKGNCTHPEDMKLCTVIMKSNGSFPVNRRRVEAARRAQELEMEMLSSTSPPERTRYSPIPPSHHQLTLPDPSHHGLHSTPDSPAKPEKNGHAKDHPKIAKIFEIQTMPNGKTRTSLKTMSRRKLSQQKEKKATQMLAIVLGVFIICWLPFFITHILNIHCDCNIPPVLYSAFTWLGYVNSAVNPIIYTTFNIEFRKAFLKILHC
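Tetracycline-induced HEK293 Trex cells with D2 receptor force-coupled to calcium signaling, plated overnight at 30 C and loaded with no-wash calcium dye. Calcium flux read kinetically for 180 s after compound addition; responses flag agonists.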
D2 antagonist: antagonizes the human D2 dopamine receptor; P14416; HEK293 TREx D2 cells, calcium flux, dopamine EC80; inhibition, % at 10 µM; 2% of 340,000 active; in the data active = inhibition above about 30%; inactive = below that, where a call was filed; note: 0% is about no effect
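Calcium mobilization kinetics were recorded at 1 s intervals in tetracycline-induced HEK293 T-REx D2 cells, first for 180 s after compound addition and then 180 s after EC80 dopamine.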
D2 PAM-1: potentiates the human D2 dopamine receptor allosterically. P14416. potentiation, % (test concentration not listed). 0.23% of 360,000 active. DiscoveRx D2 beta-arrestin cells, luminescence, 90 min; 100% = 57 uM dopamine signal. AID 624464; in the data active = potentiation above about 50%; inconclusive = mostly about 30% to 49%
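D2 cells co-treated with compound plus 50 nM dopamine (EC20) for 90 min at 37 deg C to detect potentiation. Beta-arrestin recruitment was read as enzyme-fragment luminescence after 1 h at ambient temperature. Full response was set by 57 uM dopamine.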
D2 ag-2: human D2 receptor agonism in beta-arrestin assay; DiscoveRx PathHunter D2 beta-arrestin, luminescence, 90 min; 100% = 57 uM dopamine signal; activation, % (concentration not given with the values); 0.084% of 360,000 active; in the data active = activation above about 40%; inconclusive = between about 15% and that limit
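Agonist mode: compounds alone added to overnight-plated D2 PathHunter cells for 90 min at 37 C, with 57 uM final dopamine (EC100) defining full response. Beta-arrestin recruitment detected by chemiluminescent reagent, read after 1 h at ambient temperature.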
D2 PAM-2: D2 dopamine receptor (human) potentiation | P14416 | HEK293 T-REx D2, calcium flux, EC20 dopamine potentiation | potentiation, % at 10 µM | 0.34% of 340,000 active | AID 485347;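 active = potentiation over 3 SD above the plate norm, cut at about 30% in these data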; note: 0% is about no effect
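Tetracycline-induced Hek293 Trex D2 cells, force-coupled to calcium, loaded with no-wash calcium dye. Compound added with 180 s kinetic read for agonism, then EC20 dopamine and a further 180 s read for potentiation.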
* hit, by the source's call. Compounds with a hit are over-represented: about 2.4% of the library has one in this group of screens.

What do the screens show for `Cc1ccc(C)c(N2CCN(CCCNC(=O)c3nnc(Cc4ccc(F)cc4Cl)o3)CC2)c1`?
D2 ag-1: 0; D2 PAM-2: -19

Results for COC(=O)c1ccc(OC(=O)CN2C(=O)c3ccccc3C2=O)cc1 ?
D2 ag-1: 0; D2 antagonist: -10; D2 PAM-1: 75*; D2 ag-2: 3; D2 PAM-2: -4

What do the screens show for `Cc1cc(C(=O)OCC(=O)NCCc2ccc(S(N)(=O)=O)cc2)c2ccccc2n1`?
D2 ag-1: 0; D2 antagonist: 38*; D2 PAM-1: -4; D2 ag-2: -2; D2 PAM-2: 0

Results for Cn1cc(CN2CCCC(C(=O)c3cc(F)ccc3F)C2)c2ccccc21 (stereo not given) ?
D2 ag-1: 0; D2 antagonist: -5; D2 PAM-1: -11; D2 ag-2: -6; D2 PAM-2: -16

Results for CCCCCCc1cc2cc(C(=O)OCC)c(=O)oc2cc1O ?
D2 ag-1: 5; D2 antagonist: -2; D2 PAM-1: -6; D2 ag-2: -4; D2 PAM-2: 3

How did Cc1nn(Cc2ccc(Cl)cc2)c(C)c1NC(=O)c1cc(-c2ccco2)on1 do in these assays?
D2 ag-1: 0; D2 antagonist: -12; D2 PAM-1: -3; D2 ag-2: 2; D2 PAM-2: -4

How did COc1ccccc1N1CCN(S(=O)(=O)CCNC(=O)COc2ccccc2)CC1 do in these assays?
D2 PAM-1: -17; D2 ag-2: 0

What do the screens show for `CCn1c(=O)c([N+](=O)[O-])c(NCC(O)c2ccccc2)c2ccccc21` (stereo not given)?
D2 ag-1: -1; D2 antagonist: -10; D2 PAM-1: -27; D2 ag-2: -3; D2 PAM-2: -19

What do the screens show for `COc1ccccc1C(=O)Nc1ccnn1C1CCN(CCCC2CCCC2)CC1`?
D2 ag-1: 0; D2 antagonist: 31*; D2 PAM-1: -34; D2 ag-2: 2; D2 PAM-2: -10

Results for Cc1ccc(NS(=O)(=O)c2ccc3c(c2)CCC(=O)N3)cc1 ?
D2 ag-1: 1; D2 antagonist: 65*; D2 PAM-1: -2; D2 ag-2: 3; D2 PAM-2: -25

How did O=C(Cn1c(-c2ccco2)nc2ccccc21)N1CCCCC1 do in these assays?
D2 ag-1: 1; D2 antagonist: 46*; D2 PAM-1: -12; D2 ag-2: -3; D2 PAM-2: 8

How did COc1cccc2sc(N(Cc3cccnc3)C(=O)C3COc4ccccc4O3)nc12 (stereo not given) do in these assays?
D2 ag-1: 0; D2 PAM-2: -2

What do the screens show for `COc1cc(N)ccc1NC(=O)c1cccs1`?
D2 ag-1: 0; D2 antagonist: 11; D2 PAM-1: 79*; D2 ag-2: 9; D2 PAM-2: 9

How did CC(C)(C)NC(=O)C1CCCN(S(=O)(=O)c2ccc(-n3cnnn3)cc2)C1 (stereo not given) do in these assays?
D2 ag-1: 0; D2 antagonist: 32*; D2 PAM-1: -5; D2 ag-2: 1; D2 PAM-2: 7

Results for COc1cc(C(=O)O/N=C(\N)c2ccncc2)cc(OC)c1OC ?
D2 ag-1: -1; D2 antagonist: 13; D2 PAM-1: 84*; D2 ag-2: 14; D2 PAM-2: -9

What do the screens show for `CCN(c1ccc(OC)cc1)S(=O)(=O)c1ccc2[nH]c(=O)ccc2c1`?
D2 ag-1: 1; D2 PAM-2: -8

How did COc1cc(=O)[nH]c(SCc2c(F)c(F)c(F)c(F)c2F)n1 do in these assays?
D2 ag-1: -1; D2 antagonist: -1; D2 PAM-1: -5; D2 ag-2: 3; D2 PAM-2: 95*

What do the screens show for `CN1C(=O)/C(=C/c2ccccc2OCc2ccccc2)NC1=S`?
D2 ag-1: 0; D2 antagonist: 24; D2 PAM-1: -19; D2 ag-2: -4; D2 PAM-2: -2

Results for Cc1cccc(N2CCN(S(=O)(=O)c3ccc4c(c3)NC(=O)CO4)CC2)c1C ?
D2 ag-1: 0; D2 antagonist: 3; D2 PAM-1: -4; D2 ag-2: -3; D2 PAM-2: 1

What do the screens show for `NC(=O)c1nn(CC(=O)Nc2cccc(S(=O)(=O)N3CCCC3)c2)c(=O)c2ccccc12`?
D2 ag-1: 0; D2 antagonist: 44*; D2 PAM-1: -3; D2 ag-2: -1; D2 PAM-2: -10

Results for Cc1cn2c(=O)cc(COC(=O)COc3ccc(F)cc3)nc2s1 ?
D2 ag-1: 1; D2 PAM-2: 7

How did N/C(Cc1cccc2ccccc12)=N\OC(=O)c1ccccc1F do in these assays?
D2 ag-1: 3; D2 antagonist: 17; D2 PAM-1: 61*; D2 ag-2: inconclusive; D2 PAM-2: -2

Results for COc1ccc(N2C(=O)C(Cl)=C(N3CCCC(C)C3)C2=O)cc1 (stereo not given) ?
D2 ag-1: -1; D2 antagonist: -15; D2 PAM-1: 10; D2 ag-2: -4; D2 PAM-2: 3

Results for COc1ccc(NC(=S)N(CCCN2CCCC(C)C2)Cc2cccs2)cc1 (stereo not given) ?
D2 ag-1: 0; D2 antagonist: 49*; D2 PAM-1: -23; D2 ag-2: -3

Results for Cc1cc(C(=O)OCC(=O)Nc2cc(S(=O)(=O)N(C)C)ccc2C)c2ccccc2n1 ?
D2 ag-1: 2; D2 antagonist: 37*; D2 PAM-1: -15; D2 ag-2: -2; D2 PAM-2: -24

What do the screens show for `N/C(=N\OC(=O)c1ccc(F)cc1)c1ccccc1`?
D2 ag-1: -1; D2 antagonist: 5; D2 PAM-1: 72*; D2 ag-2: inconclusive; D2 PAM-2: -9

How did Cc1ccc(CSC2=NCCN2S(=O)(=O)c2ccc(C)cc2)cc1 do in these assays?
D2 PAM-1: -7; D2 ag-2: -2

How did CCC(Cn1nnc2ccccc2c1=O)NC(=O)Nc1cccc(Cl)c1 (stereo not given) do in these assays?
D2 ag-1: -1; D2 PAM-2: -10

How did N#Cc1cc(C(=O)c2ccccc2O)cn(-c2nccs2)c1=O do in these assays?
D2 ag-1: 138*; D2 antagonist: 24; D2 PAM-1: -26; D2 ag-2: -3; D2 PAM-2: 3

How did Cc1oc2c(CN3CCCC3)c(O)ccc2c(=O)c1-c1ccccc1 do in these assays?
D2 ag-1: 0; D2 antagonist: 2; D2 PAM-1: -8; D2 ag-2: -3; D2 PAM-2: 10

What do the screens show for `CC(=O)Nc1ccc(N(C(=O)c2ccco2)C(C(=O)NC2CCCCC2)c2ccccc2)cc1` (stereo not given)?
D2 ag-1: -1; D2 antagonist: 37*; D2 PAM-1: -12; D2 ag-2: 0; D2 PAM-2: 2

What do the screens show for `N/C(=N\OC(=O)c1ccccc1[N+](=O)[O-])c1cccnc1`?
D2 ag-1: 1; D2 antagonist: -5; D2 PAM-1: 108*; D2 ag-2: inconclusive; D2 PAM-2: -2

Results for CCOc1ccccc1Oc1ncnc2c1oc1ccccc12 ?
D2 ag-1: 1; D2 PAM-2: 4
